PubChem BioAssay
Values without a mark were called inactive. Where a call stands in place of a potency, no number is given. For part of these data: Potency and affinity values are given separately. Active and inactive are the calls of the source. Unless noted, how the calls were made is not given here.

Tests used:
[1] = antimalarial activity against Dd2 strain (AID 2302;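 active means growth inhibition above 50% at the single 2 µM test dose, taken to imply half-maximal potency below 2 µM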); conditions: P. falciparum Dd2 in RBCs, LDH growth readout, 72 h; at 2 µM; hits give high values
[2] = human hepatoma cell viability loss – ATP luminescence, cytotoxicity control for P. falciparum antimalarial project, primary screen (AID 2303;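 active means inhibition above 50%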); conditions: HepG2 viability, 24-48 h, at 10 µM, hits give high values
[3] = biological target: L-lactate dehydrogenase (Plasmodium falciparum (isolate CDC / Honduras)) (UniProt Q27743); experiment: PfLDH activity inhibition – cell lysate, 3D7 strain, counter-screen for P. falciparum growth inhibition project (AID 2304); conditions: P. falciparum 3D7 crude extract, LDH APAD/NBT absorbance; at 2 µM; hits give high values
L-lactate dehydrogenase (Plasmodium falciparum (isolate CDC / Honduras)), sequence (Q27743 whole entry, looked up): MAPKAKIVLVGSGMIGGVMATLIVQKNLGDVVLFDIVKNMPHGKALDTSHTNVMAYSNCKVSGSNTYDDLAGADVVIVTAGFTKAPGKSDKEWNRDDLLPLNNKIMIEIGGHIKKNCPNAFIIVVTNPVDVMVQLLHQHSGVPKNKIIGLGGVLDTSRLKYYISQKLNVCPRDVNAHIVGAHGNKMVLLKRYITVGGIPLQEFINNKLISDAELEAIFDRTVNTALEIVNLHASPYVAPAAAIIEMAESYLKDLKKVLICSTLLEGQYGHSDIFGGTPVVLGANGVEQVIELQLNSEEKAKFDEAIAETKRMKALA

[4] = inhibition of 3D7 malaria parasite growth – strain 3D7 (AID 2306); conditions: P. falciparum 3D7 erythrocytic growth, LDH absorbance, 72 h; at 2 µM; hits give high values
[5] = biological target: Calcium-dependent protein kinase 1 (Plasmodium falciparum (isolate 3D7)) (UniProt P62344); experiment: PfCDPK1 kinase inhibitors, biochemical, TCAMS library (AID 1159585; cut-off not given, nearly all actives have IC50 up to about 0.98 µM;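 further: inhibitors leave more ATP so luminescence rises with inhibition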); conditions: recombinant PfCDPK1, Kinase-Glo ATP depletion luminescence
Calcium-dependent protein kinase 1 (Plasmodium falciparum (isolate 3D7)), sequence (P62344 whole entry, looked up): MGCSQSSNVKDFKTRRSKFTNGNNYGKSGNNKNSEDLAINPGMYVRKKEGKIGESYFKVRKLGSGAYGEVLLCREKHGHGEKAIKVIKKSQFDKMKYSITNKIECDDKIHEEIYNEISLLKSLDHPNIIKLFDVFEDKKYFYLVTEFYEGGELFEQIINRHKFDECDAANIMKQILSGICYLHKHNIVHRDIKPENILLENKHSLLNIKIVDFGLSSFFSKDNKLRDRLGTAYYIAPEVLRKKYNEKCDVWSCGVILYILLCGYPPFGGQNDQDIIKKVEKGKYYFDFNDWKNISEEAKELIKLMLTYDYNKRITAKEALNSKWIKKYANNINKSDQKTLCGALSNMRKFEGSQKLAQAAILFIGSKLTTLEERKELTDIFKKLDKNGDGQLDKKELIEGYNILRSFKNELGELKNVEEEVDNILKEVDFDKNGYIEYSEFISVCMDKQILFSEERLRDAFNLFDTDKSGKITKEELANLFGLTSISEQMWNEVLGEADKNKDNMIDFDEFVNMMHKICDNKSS

[6] = biological target: Plasmodium falciparum protein kinase 6 (PK6, PF3D7_1337100) (UniProt Q8IDW1); experiment: PfPK6 kinase inhibitors, biochemical, TCAMS library (AID 1159586); conditions: recombinant PfPK6, Kinase-Glo ATP depletion luminescence
Plasmodium falciparum protein kinase 6 (PK6, PF3D7_1337100), sequence (Q8IDW1 1-305): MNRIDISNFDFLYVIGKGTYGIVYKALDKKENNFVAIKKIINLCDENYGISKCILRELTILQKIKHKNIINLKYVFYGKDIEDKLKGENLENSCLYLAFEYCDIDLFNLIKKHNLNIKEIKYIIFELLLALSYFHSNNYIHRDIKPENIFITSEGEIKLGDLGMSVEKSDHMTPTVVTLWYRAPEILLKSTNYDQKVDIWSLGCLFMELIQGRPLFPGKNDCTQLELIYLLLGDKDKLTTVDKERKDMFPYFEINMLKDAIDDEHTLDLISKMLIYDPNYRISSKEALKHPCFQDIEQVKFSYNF

[7] = biological target: Protein kinase 7 (PK7), Plasmodium falciparum 3D7 (PF3D7_0213400) (UniProt Q7YTF7); experiment: inhibition of Plasmodium PK7 catalytic activity – biochemical, TCAMS antimalarial set, Kinase-Glo luminescence (AID 1159587); conditions: recombinant PfPK7, Kinase-Glo ATP depletion luminescence
Protein kinase 7 (PK7), Plasmodium falciparum 3D7 (PF3D7_0213400), sequence (Q7YTF7 1-343): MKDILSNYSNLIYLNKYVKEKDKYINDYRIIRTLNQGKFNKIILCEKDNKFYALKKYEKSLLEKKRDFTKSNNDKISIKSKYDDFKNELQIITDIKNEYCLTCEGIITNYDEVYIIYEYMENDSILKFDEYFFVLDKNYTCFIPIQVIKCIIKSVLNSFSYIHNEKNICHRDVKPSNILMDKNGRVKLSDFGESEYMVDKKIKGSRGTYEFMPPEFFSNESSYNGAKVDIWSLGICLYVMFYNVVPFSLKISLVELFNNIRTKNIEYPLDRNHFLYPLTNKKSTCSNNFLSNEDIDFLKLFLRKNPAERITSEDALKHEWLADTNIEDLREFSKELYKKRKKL

[8] = biological target: Calcium-dependent protein kinase 4 (Plasmodium falciparum (isolate 3D7)) (UniProt Q8IBS5); experiment: PfCDPK4 kinase inhibitors, biochemical, TCAMS library (AID 1159588; cut-off not given, nearly all actives have IC50 up to about 0.91 µM); conditions: recombinant PfCDPK4, Kinase-Glo ATP depletion luminescence
Calcium-dependent protein kinase 4 (Plasmodium falciparum (isolate 3D7)), sequence (Q8IBS5 whole entry, looked up): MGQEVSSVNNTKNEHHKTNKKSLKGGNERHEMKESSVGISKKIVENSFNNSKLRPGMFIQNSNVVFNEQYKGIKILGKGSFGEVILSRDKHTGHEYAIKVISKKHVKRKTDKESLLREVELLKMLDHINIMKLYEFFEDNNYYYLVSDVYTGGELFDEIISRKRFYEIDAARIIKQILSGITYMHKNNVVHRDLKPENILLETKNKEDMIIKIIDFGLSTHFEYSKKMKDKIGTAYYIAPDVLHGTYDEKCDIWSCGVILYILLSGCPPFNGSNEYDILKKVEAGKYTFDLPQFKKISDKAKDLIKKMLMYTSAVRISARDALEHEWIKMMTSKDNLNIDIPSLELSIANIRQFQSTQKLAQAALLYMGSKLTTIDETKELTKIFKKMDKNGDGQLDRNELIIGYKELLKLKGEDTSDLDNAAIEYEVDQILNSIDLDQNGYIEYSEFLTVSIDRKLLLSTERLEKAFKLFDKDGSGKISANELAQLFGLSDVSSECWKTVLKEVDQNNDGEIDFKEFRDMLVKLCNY

| Structure (SMILES) | growth inhibition [1] | inhibition [2] | inhibition [3] [%] | growth inhibition [4] | outcome [5] | outcome [6] | outcome [7] | outcome [8] |
| --- | --- | --- | --- | --- | --- | --- | --- | --- |
| O=S(=O)(NCCN1CCCC1)c1cccc(-c2cccc(CNCc3ccsc3)c2)c1 | 55% (active) | 69% (active) | 6 | 101% (active) | inactive | inactive | inactive | inactive |
| CCCC(C)NC(=O)[C@H](CC1CCCCC1)NC(=O)c1ccc(O)c(-c2ccc(OC)cc2)c1 (some centres undefined) | 37% | 3% | 1 | 89% (active) | inactive | inactive | inactive | inactive |
| COc1ccc(-c2ccc([N+](=O)[O-])cc2C(=O)NCC(C)Oc2ccc(C(F)(F)F)cc2)cc1 (centres undefined) | 81% (active) | 6% | 5 | 102% (active) | inactive | inactive | inactive | inactive |
| CCCN(CCC)S(=O)(=O)c1ccc(C(=O)Nc2nc3ccc(-c4cc(=O)[nH]c(Nc5ccccc5Cl)n4)cc3[nH]2)cc1 | 98% (active) | 1% | -4 | 100% (active) | inactive | inactive | inactive | inactive |
| O=C(NCc1ccc(F)cc1)c1ccc(N2CCN(c3ccncc3)CC2)cn1 | 81% (active) | 7% | -2 | 98% (active) | inactive | inactive | inactive | inactive |
| CCCCCCCCOc1ccc(N2C(N)=NC(N)=NC2(C)C)cc1 | -6% | 31% | -4 | 100% (active) | inactive | inactive | inactive | inactive |
| Cn1c(-c2ccccc2)cc2c3c(N)nc(N)nc3ccc21 | 30% | 27% | -2 | 100% (active) | inactive | inactive | inactive | inactive |
| Cc1cccc(-c2cc3cc(Nc4ccnc5cc(-c6nccs6)ccc45)ccc3[nH]2)c1 | 100% (active) | 0% | 1 | 101% (active) | inactive | inactive | inactive | inactive |
| CCOc1ccc2ccccc2c1CNCCCCCCNCc1c(OCC)ccc2ccccc12 | 89% (active) | 100% (active) | -2 | 100% (active) | inactive | inactive | inactive | inactive |
| N#Cc1cc(C(=O)c2cc(Cl)ccc2O)cn(-c2cccc(C(F)(F)F)c2)c1=O | 7% | -1% | -2 | 87% (active) | inactive | inactive | inactive | inactive |
| N#Cc1ccc(N2CCN(Cc3cccc(-c4ccc(-c5nc6ccc(C(F)(F)F)cc6[nH]5)cc4)c3)CC2)nc1 | 81% (active) | 39% | -1 | 101% (active) | inactive | inactive | inactive | inactive |
| CC(C)(Oc1c(C2CCN(CCCCNC(=O)c3ccc(-c4ccc(Cl)cc4)cc3)CC2)ccc2c1CCCC2)C(N)=O | 5% | 100% (active) | 1 | 93% (active) | inactive | inactive | inactive | inactive |
| Cc1ccc(Cn2cnc3cc(C(=O)Nc4ccc(-c5cccc(CN(C)C)c5)cc4)ccc3c2=O)o1 | 39% | 22% | 4 | 99% (active) | inactive | inactive | inactive | inactive |
| CCOC(=O)c1cn(CC)c2cc(N3CCCCC3)c(F)cc2c1=O | 96% (active) | 0% | 2 | 97% (active) | inactive | inactive | inactive | inactive |
| CCCNC(=O)c1cncc(-c2ccc(CNC(CC)c3ccccc3)cc2)c1 (centres undefined) | 1% | 20% | 0 | 92% (active) | inactive | inactive | inactive | inactive |
| CC(=O)CCc1ccc(OCCN(Cc2ccccc2C(F)(F)F)c2ccc(C#N)c(C(F)(F)F)c2)cc1 | 87% (active) | 14% | 0 | 100% (active) | inactive | inactive | inactive | inactive |
| CCOC(=O)c1cn(CC)c2cc(N3CCCCCC3)c(F)cc2c1=O | 89% (active) | -2% | 3 | 94% (active) | inactive | inactive | inactive | inactive |
| N=C(N)CCN(Cc1ccc(Cl)cc1)c1ccc(Cl)cc1 | 92% (active) | 22% | 5 | 96% (active) | inactive | inactive | inactive | inactive |
